Results filed as inconclusive are left out. The source made the active and inactive calls. Calls come from the whole dose curve; as a rule, active = well fitted cell-killing curve with a large enough effect; inconclusive = small, poorly fitted or top-dose-only effect, or effect the other way; inactive = no such curve, though single readings can be large or run the other way.
Potency is the fitted concentration of half-maximal effect.

This experiment concerns Hek293T. In words: Confirmatory qHTS for gynecologic anti-cancer compounds from libraries of approved drugs and bioactive compounds. Note: nearly all actives have a fitted effect of over 55% in size. As to conditions: gynecologic cancer cell panel viability, ATPlite luminescence, 48 h; series mostly up to 57.6 µM. The gist of the method:
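Seeding 1,000 cells per well preceded overnight (16 h) attachment, after which 48 h drug treatment across 57.5 uM–0.977 nM (11 points) was applied. Remaining cellular ATP, detected by ATPlite luminescence, defined IC50.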
For `CN1CCN(c2cccc(Nc3nc4c(-c5ccc(S(C)(=O)=O)cc5)cccn4n3)c2)CC1`, the Potency entry is “inactive”. Consider `Cn1cc(-c2[nH]c3cc(NC(=O)[C@H](N)C4CCCCC4)cc4c3c2C=NNC4=O)cn1`, for which the Potency is 432 nM (active). In the case of `NC(=O)Nc1cc(-c2cccc(F)c2)sc1C(=O)NC1CCCNC1` (centres undefined) it was 273 nM (active); in that of `CC[C@H](CC#N)OC(=O)N[C@@H](C)c1cccc(NC(=O)Nc2ccc(-c3cnco3)c(OC)c2)c1`, 76.9 nM (active); in that of `CCN1CCN(Cc2ccc(Nc3ncc(F)c(-c4cc(F)c5nc(C)n(C(C)C)c5c4)n3)nc2)CC1`, “inactive”.

As to `CCN(CC)CCNC(=O)c1c(C)[nH]c(/C=C2\C(=O)Nc3ccc(F)cc32)c1C`, the Potency is 31600 nM (active). With `CCCC(Nc1nc(-c2ccc(NC(=O)NCC)c(OC)c2)ncc1C)c1cccnc1` (centres undefined) the entry was “inactive”. Turning to `Nc1ccc(-c2ccc3ncc4ccc(=O)n(-c5cccc(C(F)(F)F)c5)c4c3c2)cn1`, the Potency is 54.4 nM (active).

On to `CCN(CC)CCOc1ccc(/C(=C(\Cl)c2ccccc2)c2ccccc2)cc1`, for which the Potency is 126000 nM (active). For `CCN[C@H]1C[C@H](C)S(=O)(=O)c2sc(S(N)(=O)=O)cc21`, the Potency entry is “inactive”. With `CC[C@@]1(O)C(=O)OCc2c1cc1n(c2=O)Cc2cc3cc(O)ccc3nc2-1` the figure was 385 nM (active); with `CN1C2CCC1CC(OC(=O)[C@H](CO)c1ccccc1)C2` (some centres undefined), “inactive”. In the case of `CCC1C(=O)N(C)c2cnc(Nc3ccc(C(=O)NC4CCN(C)CC4)cc3OC)nc2N1C1CCCC1` (centres undefined) it was 19.3 nM (active); in that of `Cc1ccc(-n2[nH]c(C)c(N=Nc3cccc(-c4cccc(C(=O)O)c4)c3O)c2=O)cc1C`, “inactive”. With `Cc1ccc(C(=O)Nc2ccc(Oc3cc4cnn(C)c4cc3-c3cn[nH]c3)c(F)c2)c(=O)n1-c1ccc(F)cc1` the figure was 1930 nM (active); with `CC(C)Oc1ccc(C(=O)NC(CNC(=O)CN(C)C)Cc2ccc(-c3cn4cccc(C(C)O)c4n3)cc2)cc1Cl` (centres undefined), “inactive”; with `CS(=O)(=O)c1ccc(C(=O)Nc2ccc(Cl)c(-c3ccccn3)c2)c(Cl)c1`, “inactive”. Take `Cc1nc(Nc2n[nH]c3c2CN(C(=O)NC(CN(C)C)c2ccccc2)C3(C)C)c2sccc2n1` (centres undefined): the Potency was 9680 nM (active). In the case of `Cc1cc(C2CCCCC2)n(O)c(=O)c1` it was 11100 nM (active); in that of `CC[C@@]1(O)C(=O)OCc2c1cc1n(c2=O)Cc2cc3c(CN(C)C)c(O)ccc3nc2-1`, 3430 nM (active). Take `CC(C)C[C@H](NC(=O)[C@@H](NC(=O)c1cccc(-c2ccccc2)n1)[C@@H](C)O)B(O)O`: the Potency is 193 nM (active). In the case of `COc1cc2c(Oc3ccc(-c4cnc(Nc5ccc(F)cc5)n(C)c4=O)cc3F)ccnc2cc1OCCCN1CCOCC1`, the Potency is 15300 nM (active).

For `Cc1ccc(C(=O)N(CCCN)C(c2nc3cc(Cl)ccc3c(=O)n2Cc2ccccc2)C(C)C)cc1` (centres undefined), the Potency was 6.1 nM (active). In the case of `CCC(=O)N1CCN(c2ccc(-n3c(=O)ccc4cnc5ccc(-c6cnc7ccccc7c6)cc5c43)cc2C(F)(F)F)CC1` it was 49.8 nM (active). Regarding `CC(C)(C)C(=O)OCOP(=O)(COCCn1cnc2c(N)ncnc21)OCOC(=O)C(C)(C)C`, the Potency was 3430 nM (active). On to `COc1cc2c(Nc3ccc(NC(=O)c4ccccc4)cc3)ncnc2cc1OCCCN1CCOCC1`, for which the Potency was 24300 nM (active). Regarding `CN(C)/N=N/c1nc[nH]c1C(N)=O`, the Potency result is “inactive”.

As to `CCOc1cc2ncc(C#N)c(Nc3ccc(F)c(Cl)c3)c2cc1NC(=O)/C=C/CN(C)C`, the Potency was 15300 nM (active). In the case of `Cc1cnc(Nc2cccc(CN3CCOCC3)c2)nc1Nc1cccc(S(=O)(=O)NC(C)(C)C)c1` it was “inactive”; in that of `CCCCc1nc2cc(/C=C/C(=O)NO)ccc2n1CCN(CC)CC`, 1720 nM (active).

Consider `NC(=O)c1cccc2cn(-c3ccc([C@@H]4CCCNC4)cc3)nc12`, for which the Potency entry was “inactive”.

For the compound `O=c1c(-c2ccc(O)cc2)coc2cc(O)cc(O)c12`, the Potency entry is “inactive”. In the case of `CCN1CCN(Cc2ccc(-c3cc4c(NC(C)c5ccccc5)ncnc4[nH]3)cc2)CC1` (centres undefined) it was 27300 nM (active); in that of `Cc1cc(Nc2nc(N[C@@H](C)c3ccc(F)cc3)c(C#N)cc2F)n[nH]1`, “inactive”.

The values above are taken from PubChem BioAssay AID1345085 (National Center for Advancing Translational Sciences (NCATS), 2018).
